Molecular target: RPS6KA5
Experiment: pooled miR-30 sensor sort-seq; sequence = guide strand
Settings: shRNA
Also: reference of the scale not given here.

Question: For TTGCTGATTATTTTGACTGCAA, which sensor-assay potency score (higher = more potent) is on record?
Answer: Its sensor-assay potency score (higher = more potent) is 0.0107.

Question: TAATTCATCTCGAATGACTGGC was tested. Which sensor-assay potency score (higher = more potent) did it give?
Answer: Its sensor-assay potency score (higher = more potent) is 0.637.

Question: How did the sensor-assay potency score (higher = more potent) turn out when TCACTTTTTAATATTCTCCTAG was run?
Answer: Its sensor-assay potency score (higher = more potent) is -0.3.

Question: TTTCTGTGAACTCTTCTGCAAA was tested. Which sensor-assay potency score (higher = more potent) did it give?
Answer: Its sensor-assay potency score (higher = more potent) is -1.11.

Question: How did the sensor-assay potency score (higher = more potent) turn out when TACACGTCAAACTTCGGTCATG was run?
Answer: The sensor-assay potency score (higher = more potent) was -0.748.

Question: For TTTTTCTCCATCAACAGTGAAA, which sensor-assay potency score (higher = more potent) is on record?
Answer: The sensor-assay potency score (higher = more potent) was -1.03.

Question: For TTTTTATGCACACACTTTCGAC, which sensor-assay potency score (higher = more potent) is on record?
Answer: Its sensor-assay potency score (higher = more potent) is -1.13.

Question: How did the sensor-assay potency score (higher = more potent) turn out when TTTGTTTGGATCTACTGTGAGA was run?
Answer: Its sensor-assay potency score (higher = more potent) is -1.04.

Question: For TACAGCTGAAACAAGCTTCCTC, which sensor-assay potency score (higher = more potent) is on record?
Answer: The sensor-assay potency score (higher = more potent) was 0.279.

Question: With TTCTCCTAGATATCTCAGCTTG as the sequence, how does the sensor-assay potency score (higher = more potent) read?
Answer: The sensor-assay potency score (higher = more potent) was -0.946.

Question: How did the sensor-assay potency score (higher = more potent) turn out when TTCATCTCGAATGACTGGCTTA was run?
Answer: The sensor-assay potency score (higher = more potent) was 0.378.

Molecular target: RRP12
Experiment: as above
Settings: shRNA

Question: How did the sensor-assay potency score (higher = more potent) turn out when TAGATCTTAGATTCCACTGTGC was run?
Answer: The sensor-assay potency score (higher = more potent) was 0.564.

Question: With TGCAGCTTCATCTTCTTCCTGC as the sequence, how does the sensor-assay potency score (higher = more potent) read?
Answer: Its sensor-assay potency score (higher = more potent) is 0.0542.

Question: How did the sensor-assay potency score (higher = more potent) turn out when TTGAGCTCTGCTGACAGGGTGC was run?
Answer: Its sensor-assay potency score (higher = more potent) is -0.0342.

Question: How did the sensor-assay potency score (higher = more potent) turn out when TCAACTTAGCTGAGACACCAGA was run?
Answer: The sensor-assay potency score (higher = more potent) was -0.378.

Question: TTGCTCTCTAGGTAGGGCCGGA was tested. Which sensor-assay potency score (higher = more potent) did it give?
Answer: Its sensor-assay potency score (higher = more potent) is -0.614.

Question: With TTCAACTTAGCTGAGACACCAG as the sequence, how does the sensor-assay potency score (higher = more potent) read?
Answer: The sensor-assay potency score (higher = more potent) was -0.063.

Question: How did the sensor-assay potency score (higher = more potent) turn out when TCGACTGTCAGGTCACTCCTTC was run?
Answer: The sensor-assay potency score (higher = more potent) was -0.238.

Question: How did the sensor-assay potency score (higher = more potent) turn out when TATGTAACTTCACAGCATCGAC was run?
Answer: The sensor-assay potency score (higher = more potent) was -0.864.

Question: With TTGTAAATCATTCTCACTGGGA as the sequence, how does the sensor-assay potency score (higher = more potent) read?
Answer: Its sensor-assay potency score (higher = more potent) is 0.0361.

Question: TTTCTGGTGCTTGAGCTTCTGG was tested. Which sensor-assay potency score (higher = more potent) did it give?
Answer: The sensor-assay potency score (higher = more potent) was -0.862.

Question: How did the sensor-assay potency score (higher = more potent) turn out when TTGTTGTCATCAGAGCAGCGAA was run?
Answer: Its sensor-assay potency score (higher = more potent) is -1.32.

Question: For TAACTTCACAGCATCGACTGTC, which sensor-assay potency score (higher = more potent) is on record?
Answer: Its sensor-assay potency score (higher = more potent) is 0.541.

Molecular target: RSF1
Experiment: as above
Settings: shRNA

Question: With TAGAATTTGTATCTTTCTCTGA as the sequence, how does the sensor-assay potency score (higher = more potent) read?
Answer: The sensor-assay potency score (higher = more potent) was 0.105.

Question: With TATTTCTTTACCACGTCGCAAA as the sequence, how does the sensor-assay potency score (higher = more potent) read?
Answer: Its sensor-assay potency score (higher = more potent) is -1.15.

Question: Which sensor-assay potency score (higher = more potent) does the source give for TAAGGCAACATCCAAATCCTGC here?
Answer: The sensor-assay potency score (higher = more potent) was -1.12.

Question: How did the sensor-assay potency score (higher = more potent) turn out when TTTGAGATTGTCATCAAACTGA was run?
Answer: Its sensor-assay potency score (higher = more potent) is 0.222.

Question: With TTGATCTTCAGAAAAGTCTGGC as the sequence, how does the sensor-assay potency score (higher = more potent) read?
Answer: Its sensor-assay potency score (higher = more potent) is 0.121.

Question: For TTACTTTAGAATTTGTATCTTT, which sensor-assay potency score (higher = more potent) is on record?
Answer: The sensor-assay potency score (higher = more potent) was 0.216.

Question: How did the sensor-assay potency score (higher = more potent) turn out when TTGAGATCCATCACTGATCTTG was run?
Answer: The sensor-assay potency score (higher = more potent) was 0.36.

Question: TTGATCATCTTGTTCTTCTATG was tested. Which sensor-assay potency score (higher = more potent) did it give?
Answer: Its sensor-assay potency score (higher = more potent) is -0.223.

Question: TGTTCTTCTATGTACATTCTGA was tested. Which sensor-assay potency score (higher = more potent) did it give?
Answer: The sensor-assay potency score (higher = more potent) was 0.345.

Question: TTCTTTTGGTACTTCTCCGTTG was tested. Which sensor-assay potency score (higher = more potent) did it give?
Answer: Its sensor-assay potency score (higher = more potent) is -0.632.

Question: TTCTTTTCTTTCTTCATCCAAA was tested. Which sensor-assay potency score (higher = more potent) did it give?
Answer: The sensor-assay potency score (higher = more potent) was -0.992.

Question: How did the sensor-assay potency score (higher = more potent) turn out when TTACCAAGGACCATGAACCTGG was run?
Answer: Its sensor-assay potency score (higher = more potent) is 0.217.

Molecular target: RSPH9
Experiment: as above
Settings: shRNA

Question: For TCAATGACAGACACCAAGCGGG, which sensor-assay potency score (higher = more potent) is on record?
Answer: The sensor-assay potency score (higher = more potent) was -0.168.

Question: Which sensor-assay potency score (higher = more potent) does the source give for TTCACCTTCATTCACCTTCTGC here?
Answer: The sensor-assay potency score (higher = more potent) was -0.502.

Question: For TTAACCAGCATAAGAGACGTGA, which sensor-assay potency score (higher = more potent) is on record?
Answer: Its sensor-assay potency score (higher = more potent) is 0.0215.

Question: TTTAGCTCAACAGGCTCCCTGA was tested. Which sensor-assay potency score (higher = more potent) did it give?
Answer: The sensor-assay potency score (higher = more potent) was -0.548.

Question: TATTCTTTAGCTCAACAGGCTC was tested. Which sensor-assay potency score (higher = more potent) did it give?
Answer: The sensor-assay potency score (higher = more potent) was -1.09.

From the OligoGym collection
